Measured values reported in PubChem BioAssay (NCATS).
Inconclusive results are not listed. The source made the active and inactive calls. Calls come from the whole dose curve; as a rule, active = well fitted inhibition curve with a large enough effect; inconclusive = small, poorly fitted or top-dose-only effect; inactive = flat fitted curve, though single readings scatter.

test system: CRL-7250; test: qHTS assay to identify novel small-molecules to repurpose for Merkel cell carcinoma treatment (AID 1296009); conditions: MCC and control cell lines, CellTiter-Glo viability, 72 h; series mostly up to 92 µM; activity change, negative = cytotoxicity: at the top concentration; note: nearly all actives have a fitted effect of over 60% in size
Method in brief: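 Cells were treated for 72 hr at 37 degree celsius with compounds in 8- or 11-point dose response. Viability was read by CellTiter-Glo luminescence, normalized to no-cell (cytotoxicity) and DMSO controls.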

Compound	outcome
C/C=C1\[C@H](O[C@@H]2O[C@H](CO)[C@@H](O)[C@H](O)[C@H]2O)OC=C(C(=O)OC)[C@H]1CC(=O)OC	inactive [at 17.4 µM]
CC(=O)c1c(C)cc(O[C@@H]2O[C@H](CO)[C@@H](O)[C@H](O)[C@H]2O)cc1O	inactive
CC(C)(Oc1ccc(-c2nc3cc(Cl)ccc3s2)cc1)C(=O)O	inactive
Cc1ncc(Cl)cc1NCc1ccc(C(=O)NC(CC2CCCC2)C(=O)NC2CC2)s1 (stereo unspecified)	inactive
COC(=O)[C@@H]1C2CC3c4[nH]c5ccccc5c4CCN3CC2CC[C@@H]1O (stereo partly specified)	inactive
Cc1cc(O)cc(O[C@@H]2O[C@H](CO)[C@@H](O)[C@H](O)[C@H]2O)c1	inactive
CC(O)(CC(=O)O)CC(=O)OCc1ccc(O[C@@H]2O[C@H](CO)[C@@H](O)[C@H](O)[C@H]2O)cc1 (stereo partly specified)	inactive [at 17.4 µM]
CC1=C2C(=O)C=C(CO)C2C2OC(=O)C(CS(=O)(=O)O)C2C(OC(=O)Cc2ccc(O)cc2)C1 (stereo unspecified)	inactive [at 17.4 µM]
CC(=O)OCC1=C[C@H](O)[C@@H]2C(C(=O)O)=CO[C@@H](O[C@@H]3O[C@H](CO)[C@@H](O)[C@H](O)[C@H]3O)[C@H]12	inactive [at 17.4 µM]
COc1cc(C(CO)C(OC2OC(CO)C(O)C(O)C2O)c2ccc(O)c(OC)c2)ccc1O (stereo unspecified)	inactive [at 17.4 µM]
CC1(C)CC[C@]2(C(=O)O)CC[C@]3(C)C(=CCC4[C@@]5(C)C[C@@H](O)[C@H](O)[C@@](C)(CO)C5CC[C@]43C)C2C1 (stereo partly specified)	inactive [at 17.4 µM]
CC(C)(CO)c1cc2cc(NC(=O)C3(c4ccc5c(c4)OC(F)(F)O5)CC3)c(F)cc2n1CC(O)CO (stereo unspecified)	inactive
CN(C)C(=O)C(O)C(Cc1ccccc1)NC(=O)c1cc2cc(Cl)ccc2[nH]1 (stereo unspecified)	inactive
COc1cc(C(=O)O)ccc1OC1OC(CO)C(O)C(O)C1O (stereo unspecified)	inactive
O=C(Nc1ccc(-c2ccc(Cl)c(Cl)c2)cc1)C1=C(O)c2ccccc2S(=O)(=O)N1	inactive
COc1cc(C(=O)OC[C@@]2(O)CO[C@@H](O[C@H]3[C@H](Oc4ccc(O)cc4)O[C@H](CO)[C@@H](O)[C@@H]3O)[C@@H]2O)cc(OC)c1O	inactive [at 17.4 µM]
CC(C)=C[C@@H]1[C@H](CO[C@@H]2O[C@H](CO)[C@@H](O)[C@H](O)[C@H]2O)C1(C)C	inactive
O=C(Cc1ccc(Cl)cc1)Nc1cnccc1C(=O)O	inactive

Compound	outcome
COC(=O)c1cc(CN2CCN(C(=N)N)CC2)cc(C(=O)N2CCN(C(=O)c3ccc(C(=N)N)cc3)CC2)c1	inactive
CC1CCC2(CO)C(C(=O)O)=CCCC2C1(C)CCc1ccoc1 (stereo unspecified)	inactive
CO[C@H]1O[C@@H]2O[C@@]3(C)CCC4[C@H](C)CCC([C@H]1C)[C@]42OO3 (stereo partly specified)	inactive
O=C(OC[C@H]1O[C@@H](Oc2ccccc2COC(=O)C2(O)C=CCCC2O)[C@H](O)[C@@H](O)[C@@H]1O)c1ccccc1 (stereo partly specified)	inactive [at 17.4 µM]
COC(O)(CC(C)C)C1Oc2cc(C)[nH]c(=O)c2O1 (stereo unspecified)	inactive
CCOC(=O)COc1ccc2c(c1)C[C@@H](NC[C@H](O)c1cccc(Cl)c1)CC2	inactive
C=C[C@H]1C(O[C@@H]2O[C@H](CO)[C@@H](O)[C@H](O)[C@H]2O)OC=C2C(=O)N3CCc4c([nH]c5ccccc45)C3CC21 (stereo partly specified)	inactive [at 17.4 µM]
CC(C)(O)C1CCC(C)(C2CCC3(C)C4CCC5C(C)(C(=O)OC6OC(CO)C(O)C(O)C6O)C(O)CC(O)C56CC46CCC23C)O1 (stereo unspecified)	inactive [at 17.4 µM]
O=c1c2ccccc2nc2n1CCC2O (stereo unspecified)	inactive [at 92 µM]
CCC(O)(C(=O)OCc1ccccc1NC(=O)CCC(=O)O)C(C)O (stereo unspecified)	inactive
Cn1ccnc1CCOC(c1cc2nccc(C(=O)O)c2[nH]1)c1ccccc1Cl (stereo unspecified)	inactive
C[C@@H](c1ccccc1)N(C(N)=NC#N)c1cccc2ncccc12	inactive
C[C@@H]1C[C@H]2OC(=O)[C@@]3(C)CCC[C@](C)(C23)[C@@]1(O)CCC1=CC(=O)OC1O (stereo partly specified)	inactive
COc1ccc(/C=C\C(=O)O)c(O[C@@H]2O[C@H](CO)[C@@H](O)[C@H](O)[C@H]2O)c1	inactive
Cc1oc(S(=O)(=O)N2CCCCC2)cc1NC(=O)Nc1ccccc1	inactive
C/C=C(\C)C(=O)O[C@H]1[C@@H](O[C@]2(COC(=O)CC(C)C)O[C@H](COC(=O)C(C)C)[C@@H](OC(C)=O)[C@@H]2O)O[C@H](COC(C)=O)[C@@H](O)[C@@H]1O	inactive [at 17.4 µM]
Cn1c2ccc(NC(=O)c3ccccc3)cc2c(=O)n2nc(C(=O)O)cc12	inactive [at 17.4 µM]
CC(=O)OC1CC(C(C)(C)O)OC2CCC3(C)OC4=C(C(=O)C=C5C(C)C(OC(C)=O)C6(C)C(C)OC546)C(O)C3C12C (stereo unspecified)	inactive [at 17.4 µM]
